Screening results (PubChem BioAssay)
Shown are actives, neighbours in structure and some others; about 2.3% of the full set was active somewhere.
CHO-K1 Ca antag = nonselective inhibitor or artifact in parental CHO-K1 cells; inhibition, % at 3 µM; 360,000 tested, 0.6% active; ATP-induced calcium, Fluo-8 fluorescence;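 active means inhibition above a per-plate cutoff, the plate's mean sample inhibition plus 3 SD, cut at about 24% in these data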;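 further: 0% = DMSO plus EC80 ATP and 100% = DMSO alone without ATP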
M1 antag = blocks human M1 muscarinic receptor; P11229; CHO-K1 hM1, Fluo-8 calcium fluorescence, ACh EC80 antagonist; inhibition, % at 3 µM; 360,000 tested, 1.3% active;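 active means percent inhibition above its own plate's cutoff, namely the mean of that plate's compound wells plus 3 SD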;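 further: peak over basal fluorescence ratio during 140 s after agonist addition; 0% = ACh EC80 plus DMSO and 100% = DMSO alone without agonist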
Target sequence (P11229 whole entry, looked up): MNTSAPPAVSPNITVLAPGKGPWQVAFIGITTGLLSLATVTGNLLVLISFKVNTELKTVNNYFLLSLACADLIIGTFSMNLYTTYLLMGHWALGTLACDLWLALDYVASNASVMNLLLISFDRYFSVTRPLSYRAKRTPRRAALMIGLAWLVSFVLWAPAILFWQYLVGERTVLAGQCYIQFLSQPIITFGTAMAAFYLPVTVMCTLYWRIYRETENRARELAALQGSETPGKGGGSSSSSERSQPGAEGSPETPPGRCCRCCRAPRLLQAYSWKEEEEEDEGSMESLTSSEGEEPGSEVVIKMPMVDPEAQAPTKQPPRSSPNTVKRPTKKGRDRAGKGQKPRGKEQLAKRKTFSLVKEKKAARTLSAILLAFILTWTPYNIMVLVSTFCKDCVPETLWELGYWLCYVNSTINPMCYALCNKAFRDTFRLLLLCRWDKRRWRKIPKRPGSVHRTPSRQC
M1 ag = agonists of human M1 muscarinic receptor. P11229. CHO-K1 hM1, Fluo-8 calcium fluorescence, agonist mode; 0% DMSO, 100% acetylcholine EC100. activation, % at 3 µM. 360,000 tested, 0.33% active;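 active means activation above the run's mean compound activation plus 3 SD, cut at about 16% in these data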;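 further: peak over basal fluorescence ratio within a 140 s kinetic read after compound addition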
CHRM1 PAM = human CHRM1 positive allosteric modulation; 360,000 tested, 0.088% active; CHO-K1 hM1, Fluo-8 calcium fluorescence, ACh EC20; 0% = ACh EC20, 100% = maximal ACh; activation, % at 3 µM; P11229; in the data active means activation above about 19%, passing the limit was not always enough
M1 PAM parental = counter-screen for M1 PAMs: effect in parental CHO-K1 cells; ATP EC20, Fluo-8 calcium fluorescence; 0% at ATP EC20, 100% at ATP max; activation, % at 3 µM; 360,000 tested, 0.02% active; AID 602247;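 active means activation above the run cutoff, the mean activation of all test compounds plus 3 SD, cut at about 40% in these data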;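 further: peak over basal fluorescence ratio in a 140 s read after ATP addition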
CHO-K1 Ca ag = counter-screen for M1 agonists: effect in parental CHO-K1 cells. Fluo-8 calcium fluorescence; scaled to maximal ATP response, vehicle zero. activation, % at 3 µM. 360,000 tested, 0.48% active. AID 602248; in the data active means activation above about 15%;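 further: untransfected CHO-K1 host cells lacking M1 receptor as counterscreen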
* marks the source's active call; other numbers are inactive results.

`COc1ccc(NC(=O)CN(C)C(=O)c2cc(-c3ccccc3)nc3ccccc23)cc1` gave CHO-K1 Ca antag 0, M1 antag 15, M1 ag -3, CHRM1 PAM -3, M1 PAM parental -9 and CHO-K1 Ca ag 7.
For CCCCc1ccc(S(=O)(=O)NC(=O)C2(C)CCN2C(=O)CC2CC2)cc1 (configuration not stated) the results were CHO-K1 Ca antag -10, M1 antag -26, M1 ag 0, CHRM1 PAM 16, M1 PAM parental 9 and CHO-K1 Ca ag 0.
`CN(CC(=O)NCC(=O)Nc1ccc(F)cc1)CC(=O)Nc1ccc(Cl)c(C(F)(F)F)c1` gave CHO-K1 Ca antag -8, M1 antag 8, M1 ag -1, CHRM1 PAM 0, M1 PAM parental 3 and CHO-K1 Ca ag 2.
`COc1ccc(C(C(=O)NCC2CCCO2)N(Cc2cccs2)C(=O)c2snc(C(N)=O)c2N)cc1` (configuration not stated) gave CHO-K1 Ca antag 8, M1 antag 22*, M1 ag -1, CHRM1 PAM -14, M1 PAM parental -16 and CHO-K1 Ca ag 7.
`Cn1c(C(=O)N2CCC(C(=O)NCc3ccccc3)CC2)cc2sccc21` gave CHO-K1 Ca antag 8, M1 antag 4, M1 ag -3, CHRM1 PAM -4, M1 PAM parental -10 and CHO-K1 Ca ag 2.
`Cc1ccc2c(c1)c(C)c(C)n2CC(O)CN1CCCCC1C` (configuration not stated) gave CHO-K1 Ca antag 1, M1 antag -1, M1 ag -12, CHRM1 PAM -3, M1 PAM parental -4 and CHO-K1 Ca ag 0.
`CCOc1cc(/C=C\[N+](=O)[O-])ccc1OCC(=O)Nc1ccccc1C` gave CHO-K1 Ca antag -2, M1 antag -9, M1 ag 4, CHRM1 PAM 26*, M1 PAM parental 11 and CHO-K1 Ca ag 1.
`COc1cccc(CNC(=O)CCC2CCCN(C(=O)C3CCOCC3)C2)c1` (configuration not stated) gave CHO-K1 Ca antag -16, M1 antag 8, M1 ag -3, CHRM1 PAM 0, M1 PAM parental 13 and CHO-K1 Ca ag 0.
`CC(Oc1ccc(Br)cc1)C(=O)Nc1nnc(C2CC2)s1` (configuration not stated) gave CHO-K1 Ca antag -7, M1 antag -9, M1 ag 18*, CHRM1 PAM 6, M1 PAM parental 22 and CHO-K1 Ca ag 13.
CC1CN(C(=O)COC(=O)c2ccc(Cl)c(S(=O)(=O)N3CCCCC3)c2)CC(C)O1 (configuration not stated) was read as CHO-K1 Ca antag 7, M1 antag -10, M1 ag -10, CHRM1 PAM 13, M1 PAM parental 13 and CHO-K1 Ca ag 20*.
Screening COc1cc(/C=C2\SC(=S)N(c3cccnc3)C2=O)ccc1O returned CHO-K1 Ca antag 2, M1 antag 4, M1 ag 13, CHRM1 PAM 1, M1 PAM parental 7 and CHO-K1 Ca ag 18*.
`COc1ccc(-c2sc(Nc3ccc(F)c(F)c3F)nc2CCC(=O)NN)cc1` gave CHO-K1 Ca antag -4, M1 antag -1, M1 ag 1, CHRM1 PAM 2, M1 PAM parental -5 and CHO-K1 Ca ag 0.
`CN(CC1CCCN(CCc2cccc(C(F)(F)F)c2)C1)C(=O)c1cc2ccccc2o1` (configuration not stated) gave CHO-K1 Ca antag -31, M1 antag 52*, M1 ag -13, CHRM1 PAM -40, M1 PAM parental 20 and CHO-K1 Ca ag 6.
For COc1cc(NC(=O)Cn2c(=O)n(-c3cccc(C)c3)c(=O)c3c(C)c(C)sc32)cc(OC)c1 the results were CHO-K1 Ca antag 2, M1 antag -16, M1 ag -1, CHRM1 PAM 9, M1 PAM parental -5 and CHO-K1 Ca ag 0.
For CCOc1ccccc1NC(=O)CCSc1nc2n[nH]c(C)c2c(=N)n1-c1ccccc1Cl the results were CHO-K1 Ca antag -14, M1 antag 34*, M1 ag -3, CHRM1 PAM -13, M1 PAM parental 21 and CHO-K1 Ca ag 2.
`COc1cccc(NC(=O)C(c2ccccc2)N2CCN(CC(=O)N3CCOCC3)CC2)c1` (configuration not stated) gave CHO-K1 Ca antag -13, M1 antag -3, M1 ag -1, CHRM1 PAM 7, M1 PAM parental 20 and CHO-K1 Ca ag 0.
O=C(c1ccccc1)c1nn(-c2ccc(Cl)cc2)c(=O)cc1C(F)(F)F was read as CHO-K1 Ca antag 6, M1 antag 23, M1 ag -5, CHRM1 PAM -20, M1 PAM parental 5 and CHO-K1 Ca ag 19*.
For COc1ccc(CCNS(=O)(=O)c2ccc(Br)cc2)cc1 the results were CHO-K1 Ca antag -11, M1 antag -11, M1 ag -2, CHRM1 PAM 6, M1 PAM parental 12 and CHO-K1 Ca ag 2.
`CC(=O)OCCC(NS(=O)(=O)OCC(Cl)(Cl)Cl)c1ccccc1` (configuration not stated) gave CHO-K1 Ca antag 1, M1 antag -1, M1 ag -2, CHRM1 PAM 6, M1 PAM parental -12 and CHO-K1 Ca ag 0.
`C=CCOC(=O)C1=C[C@H](c2ccc3c(c2)OCO3)C[C@H](OCCCCO)O1` gave CHO-K1 Ca antag -13, M1 antag -1, M1 ag -1, CHRM1 PAM 9, M1 PAM parental 18 and CHO-K1 Ca ag 0.
CCCCN1CC(N2CCN(CCO)CC2)CS1(=O)=O (configuration not stated) was read as CHO-K1 Ca antag 17, M1 antag -1, M1 ag 20*, CHRM1 PAM 17, M1 PAM parental 9 and CHO-K1 Ca ag 0.
Screening O=[N+]([O-])c1ccccc1NCCOc1ccccc1 returned CHO-K1 Ca antag -1, M1 antag -4, M1 ag -6, CHRM1 PAM 2, M1 PAM parental -4 and CHO-K1 Ca ag 0.
For O=C1CC(c2ccco2)CC(O)=C1C=NCCN1CCNCC1 (configuration not stated) the results were CHO-K1 Ca antag -6, M1 antag 39*, M1 ag 2, CHRM1 PAM -13, M1 PAM parental 4 and CHO-K1 Ca ag 0.
Screening CC1(C)CC1C(=O)Nc1ccc([N+](=O)[O-])cc1Br (configuration not stated) returned CHO-K1 Ca antag -2, M1 antag -8, M1 ag -7, CHRM1 PAM 13, M1 PAM parental 4 and CHO-K1 Ca ag 0.
`CCOC(=O)/C(C)=N/Nc1nc(-c2ccc(NC(C)=O)cc2)cs1` gave CHO-K1 Ca antag -4, M1 antag 0, M1 ag 0, CHRM1 PAM 1, M1 PAM parental -6 and CHO-K1 Ca ag 3.
